These results are taken from PubChem BioAssay (EPA / NIEHS).

“And” between values parts separate entries of the source, which are not always exact repeats. Equal values may be shown once. Records with an inconclusive call do not appear. Where a structure was tested more than once in an assay, its records may differ in their call. The source made the active and inactive calls. The calls were made as follows, unless noted: active = hit-call score of the fitted dose curve at least 0.9, where 1 is the maximum; inactive = score below 0.9.

The term AC50 denotes the concentration giving half of the maximal activity seen.

Chain of Nuclear receptor subfamily 1 group I member 3 (Homo sapiens) (Q14994 whole entry, looked up, the tested form may be a part): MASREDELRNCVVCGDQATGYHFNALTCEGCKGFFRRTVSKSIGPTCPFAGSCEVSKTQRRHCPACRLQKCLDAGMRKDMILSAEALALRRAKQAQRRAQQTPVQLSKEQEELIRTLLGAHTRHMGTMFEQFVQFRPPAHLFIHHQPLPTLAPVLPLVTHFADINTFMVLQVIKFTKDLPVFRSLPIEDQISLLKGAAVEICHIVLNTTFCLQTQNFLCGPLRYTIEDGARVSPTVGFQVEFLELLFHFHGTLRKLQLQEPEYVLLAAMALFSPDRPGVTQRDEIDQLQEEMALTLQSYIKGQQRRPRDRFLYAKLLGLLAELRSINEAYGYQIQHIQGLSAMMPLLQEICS

System in one test: not listed separately
Put plainly: ATG_TGFb_CIS: Attagene CIS-FACTORIAL HepG2 Assay for human Transforming Growth Factor (TGF) (AID 2282967). As to conditions: HepG2 Attagene CIS TGFb reporter, mRNA transcription; actives raise or lower the signal. The procedure, abridged:
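Liver HepG2 line, cis-factorial reporter panel, 24 h dosing. Quantitation: RT-PCR products labeled with 6-FAM, cut with HpaI, resolved by capillary electrophoresis; DMSO-referenced bidirectional analysis.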
As for `O[Si](c1ccccc1)(c1ccccc1)c1ccccc1`, the compound was called inactive.

`OCCCC(F)(F)C(F)(F)C(F)(F)F`: the result was inactive.

Regarding `FC(F)(F)C(F)(F)C(F)(F)C(F)(F)C(F)(F)CCI`, the call was inactive.

On to `COC(OC(C)=O)c1ccccc1` (stereo not drawn), for which the outcome was inactive.

With `FC(F)(F)C(F)(F)C(F)(F)C(F)(F)C(F)(F)C(F)(F)CCS`, the result was inactive.

For the compound `CCCCCCCOC(=O)c1ccccc1C(=O)OCCCCCCC`, the compound was called inactive.

As for `O=C(O)C(F)(F)C(F)(F)C(F)(F)C(F)(F)C(F)(F)C(F)(F)C(F)(F)C(F)(F)Cl`, the AC50 was 74.7 µM (active) and 82.8 µM (active).

In the case of `O=C(O)C(F)(F)C(F)(F)C(F)(F)C(F)(F)C(F)(F)C(F)(F)C(F)(F)C(F)(F)C(F)(F)C(F)F`, the call was inactive.

As to `Nc1ccc(Oc2cccc(Oc3ccc(N)cc3)c2)cc1`, the outcome was inactive.

`CCCCCC=O`: the call was inactive.

As for `CCCCCCC(C)OC(=O)CCCCC(=O)OC(C)CCCCCC` (stereo not drawn), the call was inactive.

For the compound `c1ccc(B(c2ccccc2)c2ccccc2)cc1`, the result was inactive.

For the compound `CC(CCl)OP(=O)(OC(C)CCl)OC(C)CCl` (stereo not drawn), the call was inactive.

System in a further test: not listed separately
Put plainly: ATG_VDRE_CIS: Attagene CIS-FACTORIAL HepG2 Assay for human Vitamin D Receptor Element (VDRE) (AID 2282968). Conditions: HepG2 VDRE cis-reporter transcription, actives raise or lower the signal. The method in brief: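 Cell-based multiplexed reporter format in human liver HepG2 cells, 24 h post-dose. Fluorescence from capillary electrophoresis of reporter cDNA gives the signal, with DMSO as negative control and baseline.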
Take `O=C(O)C(F)(F)C(F)(F)C(F)(F)C(F)(F)F`: the outcome was inactive.

Take `O=C(O)C(F)(F)C(F)(F)OC(F)(F)F`: the call was inactive.

As for `O=S(=O)(O)C(F)(F)C(F)(F)C(F)(F)C(F)(F)C(F)(F)C(F)(F)C(F)(F)F`, the result was inactive.

As for `CS(C)(=O)=O`, the compound was classed as inactive.

With `FC(F)(F)C(F)(F)C(F)(F)N(C(F)(F)C(F)(F)C(F)(F)F)C(F)(F)C(F)(F)C(F)(F)F`, the compound was classed as inactive.

With `CC(C)c1ccccc1N`, the concentration at half-maximal activity (AC50) is 35.5 µM (active).

Consider `[Co]`, for which the call was inactive.

Take `COC(=O)C1CCC(C(=O)OC)CC1` (stereo not drawn): the compound was classed as inactive.

Take `FC(F)(F)C(F)(F)C(F)(F)C(F)(F)C(F)(F)C(F)(F)C(F)(F)Br`: the outcome was inactive.

`CCCCCCOC(=O)c1ccccc1`: the call was inactive.

As to `CCc1c(Br)c(Br)c(Br)c(Br)c1Br`, the compound was classed as inactive.

On to `CC/C=C\CCOC(C)=O`, for which the call was inactive.

On to `FC(F)(F)C(F)(F)C(F)(F)C(F)(F)C(F)(F)C(F)(F)C(F)(F)C(F)(F)CCS`, for which the compound was called inactive.

In the case of `OCCCC(F)(F)C(F)(F)C(F)(F)C(F)(F)C(F)(F)C(F)(F)C(F)(F)F`, the AC50 is 150 µM (active) and the outcome was inactive.

Take `CC(=O)Nc1ccc(N=Nc2cc(C)ccc2O)cc1`: the AC50 is 13.6 µM (active).

As for `O=C(O)C(F)(F)C(F)(F)C(F)(F)C(F)(F)C(F)(F)C(F)(F)C(F)(F)C(F)(F)C(F)(F)C(F)(F)C(F)(F)C(F)(F)C(F)(F)F`, the compound was called inactive.

Turning to `O=P(O)(O)OCCC(F)(F)C(F)(F)C(F)(F)C(F)(F)C(F)(F)C(F)(F)F`, the result was inactive.

In the case of `CC(C)(C)C(=O)CC(=O)C(F)(F)C(F)(F)C(F)(F)F`, the compound was classed as inactive.

Turning to `O=C(O)C(F)(F)C(F)(F)C(F)(F)F`, the result was inactive.

Turning to `NC(=O)C(F)(F)C(F)(F)C(F)(F)C(F)(F)F`, the result was inactive.

Consider `O[Si](c1ccccc1)(c1ccccc1)c1ccccc1`, for which the compound was classed as inactive.

Take `OCCCC(F)(F)C(F)(F)C(F)(F)F`: the compound was called inactive.

In the case of `FC(F)(F)C(F)(F)C(F)(F)C(F)(F)C(F)(F)CCI`, the outcome was inactive.

For the compound `COC(OC(C)=O)c1ccccc1` (stereo not drawn), the call was inactive.

As for `O=C(CC(=O)C(F)(F)C(F)(F)F)C(F)(F)F`, the outcome was inactive.

Take `FC(F)(F)C(F)(F)C(F)(F)C(F)(F)C(F)(F)C(F)(F)CCS`: the call was inactive.

Consider `CCCCCCCOC(=O)c1ccccc1C(=O)OCCCCCCC`, for which the compound was classed as inactive.

Turning to `O=C(O)C(F)(F)C(F)(F)C(F)(F)C(F)(F)C(F)(F)C(F)(F)C(F)(F)C(F)(F)Cl`, the AC50 was 49.3 µM (active) and 67.4 µM (active).

`O=C(O)C(F)(F)C(F)(F)C(F)(F)C(F)(F)C(F)(F)C(F)(F)C(F)(F)C(F)(F)C(F)(F)C(F)F`: the outcome was inactive.

Consider `Nc1ccc(Oc2cccc(Oc3ccc(N)cc3)c2)cc1`, for which the compound was called inactive.

As to `CCCCCC=O`, the result was inactive.

Consider `CCCCCCC(C)OC(=O)CCCCC(=O)OC(C)CCCCCC` (stereo not drawn), for which the outcome was inactive.

For `c1ccc(B(c2ccccc2)c2ccccc2)cc1`, the AC50 was 20.7 µM (active).

In the case of `CC(CCl)OP(=O)(OC(C)CCl)OC(C)CCl` (stereo not drawn), the result was inactive.

Another test deals with Nuclear receptor subfamily 1 group I member 3 (Homo sapiens) (UniProt Q14994). In words: ATG_CAR_TRANS: Attagene TRANS-FACTORIAL HepG2 Assay for human Constitutive Androstane Receptor (CAR) (AID 2282969; active = hit-call score of the fitted dose curve at least 0.9, where 1 is the maximum;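 also: activators raise reporter mRNA above DMSO so AC50 marks induction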). Conditions: HepG2 Attagene TRANS-FACTORIAL CAR reporter. The procedure, abridged:
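HepG2 cells transiently transfected with GAL4-UAS reporter units; TRANS format reads activity of exogenous chimeric NR-Gal4 protein. After 24 h dosing, reporter mRNA quantified by RT-PCR, 6-FAM labelling and capillary electrophoresis; gain of signal fitted against DMSO.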
For `O=C(O)C(F)(F)C(F)(F)C(F)(F)C(F)(F)F`, the compound was classed as inactive.

Consider `O=C(O)C(F)(F)C(F)(F)OC(F)(F)F`, for which the compound was classed as inactive.

As for `O=S(=O)(O)C(F)(F)C(F)(F)C(F)(F)C(F)(F)C(F)(F)C(F)(F)C(F)(F)F`, the call was inactive.

Regarding `CS(C)(=O)=O`, the outcome was inactive.

On to `FC(F)(F)C(F)(F)C(F)(F)N(C(F)(F)C(F)(F)C(F)(F)F)C(F)(F)C(F)(F)C(F)(F)F`, for which the call was inactive.

Regarding `CC(C)c1ccccc1N`, the call was inactive.

`[Co]`: the outcome was inactive.

As to `FC(F)(F)C(F)(F)C(F)(F)C(F)(F)C(F)(F)C(F)(F)C(F)(F)Br`, the outcome was inactive.

Turning to `CCCCCCOC(=O)c1ccccc1`, the compound was classed as inactive.

With `CCc1c(Br)c(Br)c(Br)c(Br)c1Br`, the compound was classed as inactive.

Turning to `CC/C=C\CCOC(C)=O`, the compound was called inactive.

Consider `FC(F)(F)C(F)(F)C(F)(F)C(F)(F)C(F)(F)C(F)(F)C(F)(F)C(F)(F)CCS`, for which the outcome was inactive.

Take `CC(=O)Nc1ccc(N=Nc2cc(C)ccc2O)cc1`: the compound was classed as inactive.

On to `O=C(O)C(F)(F)C(F)(F)C(F)(F)C(F)(F)C(F)(F)C(F)(F)C(F)(F)C(F)(F)C(F)(F)C(F)(F)C(F)(F)C(F)(F)C(F)(F)F`, for which the compound was classed as inactive.

With `O=P(O)(O)OCCC(F)(F)C(F)(F)C(F)(F)C(F)(F)C(F)(F)C(F)(F)F`, the compound was called inactive.

As for `CC(C)(C)C(=O)CC(=O)C(F)(F)C(F)(F)C(F)(F)F`, the outcome was inactive.

Consider `O=C(O)C(F)(F)C(F)(F)C(F)(F)F`, for which the call was inactive.

For `NC(=O)C(F)(F)C(F)(F)C(F)(F)C(F)(F)F`, the compound was called inactive.

In the case of `O[Si](c1ccccc1)(c1ccccc1)c1ccccc1`, the compound was called inactive.

As for `OCCCC(F)(F)C(F)(F)C(F)(F)F`, the compound was called inactive.

Consider `FC(F)(F)C(F)(F)C(F)(F)C(F)(F)C(F)(F)CCI`, for which the call was inactive.

As to `COC(OC(C)=O)c1ccccc1` (stereo not drawn), the result was inactive.

With `FC(F)(F)C(F)(F)C(F)(F)C(F)(F)C(F)(F)C(F)(F)CCS`, the compound was called inactive.

On to `CCCCCCCOC(=O)c1ccccc1C(=O)OCCCCCCC`, for which the compound was classed as inactive.

With `O=C(O)C(F)(F)C(F)(F)C(F)(F)C(F)(F)C(F)(F)C(F)(F)C(F)(F)C(F)(F)C(F)(F)C(F)F`, the outcome was inactive.

As for `Nc1ccc(Oc2cccc(Oc3ccc(N)cc3)c2)cc1`, the call was inactive.

Take `CCCCCC=O`: the result was inactive.

For `CCCCCCC(C)OC(=O)CCCCC(=O)OC(C)CCCCCC` (stereo not drawn), the call was inactive.

Consider `c1ccc(B(c2ccccc2)c2ccccc2)cc1`, for which the call was inactive.

For `CC(CCl)OP(=O)(OC(C)CCl)OC(C)CCl` (stereo not drawn), the compound was classed as inactive.
